AmpC no deterg = inhibitors of E. coli AmpC beta-lactamase without detergent. P00811. AmpC nitrocefin hydrolysis, absorbance 480 nm, 0.0001% Triton. Potency, µM (top dose mostly 57.1 µM), without a hit: at the highest dose activity change, negative = inhibition, usual class: inhibitors. actives 0.52% (n = 330,000). AID 485341;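 note: plate controls were no compound for no effect and no enzyme for full effect; nearly all actives have a fitted effect of over 20% in size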
Target sequence (P00811 whole entry, looked up): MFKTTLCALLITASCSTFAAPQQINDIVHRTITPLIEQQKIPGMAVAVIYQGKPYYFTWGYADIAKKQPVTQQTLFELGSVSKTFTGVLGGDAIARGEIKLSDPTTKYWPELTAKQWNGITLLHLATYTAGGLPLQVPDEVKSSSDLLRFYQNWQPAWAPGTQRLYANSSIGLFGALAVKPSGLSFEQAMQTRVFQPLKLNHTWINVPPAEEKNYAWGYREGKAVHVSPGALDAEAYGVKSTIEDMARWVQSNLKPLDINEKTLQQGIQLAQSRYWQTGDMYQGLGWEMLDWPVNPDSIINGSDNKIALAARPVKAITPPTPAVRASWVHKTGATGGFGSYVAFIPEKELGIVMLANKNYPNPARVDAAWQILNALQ
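AmpC (5.3 nM in the dispensed reagent) in 20 mM phosphate pH 7.0 with 0.01% (detergent screen) or 0.0001% Triton X-100 was preincubated with compounds for 15 min at room temperature. Nitrocefin was then added from an 800 uM solution, and hydrolysis was followed at 480 nm.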
Pf growth 96h = P. falciparum growth inhibition at 96 hour, primary screen for plastid delayed-death inhibitors; actives 6.9% (n = 320,000); P. falciparum luciferase reporter growth, 96 h; Potency, µM (doses to about 28.7 µM), without a hit: top-dose activity change, negative = inhibition, actives largely listed as inhibitors; note: % is set by controls: 0 for no effect and ±100 for the full control effect
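Two-generation exposure (96 h) targets delayed-death phenotype. Reporter parasites carrying integrated firefly luciferase, in red cells at 2% hematocrit and 0.05% parasitemia final, kept at 37 C, 5% CO2; luminescence loss indicates inhibition.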
Pf growth 48h = inhibits P. falciparum growth in the first generation, 48 h; P. falciparum luciferase growth in erythrocytes, 48 h; Potency, µM (highest dose often 28.7 µM), without a hit: top-dose activity change, negative = inhibition, usual class: inhibitors; actives 5.9% (n = 310,000); note: % is set by controls: 0 for no effect and ±100 for the full control effect
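Here the parasites carry a stable luciferase gene and grow inside erythrocytes in Albumax-based RPMI medium with compound for one erythrocytic cycle. Activity is scored as loss of luminescent signal.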
AmpC detergent = AmpC beta-lactamase inhibition with detergent present; P00811; AmpC hydrolysis of nitrocefin, absorbance 480 nm, 0.01% Triton; Potency, µM (doses to about 114 µM), inactives show at the highest dose activity change, negative = inhibition, hits mostly inhibitors; actives 0.041% (n = 370,000); AID 485294;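 note: 0% = no-compound wells and -100% = no-enzyme wells; nearly all actives have a fitted effect of over 25% in size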
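20 mM phosphate pH 7.0 + 0.01% (detergent screen) or 0.0001% Triton X-100; 5.3 nM AmpC reagent; cpd preinc 15 min RT; nitrocefin (800 uM stock) to start; A480 q20 s × 4 min; Activity was normalised to no-enzyme and no-compound control wells.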
Sm TGR block = S. mansoni TGR enzyme inhibition; Potency, µM (series often up to 114 µM), inactives show at the top dose activity change, negative = inhibition, actives largely listed as inhibitors; Q962Y6; AID 485364; actives 3% (n = 360,000); purified TGR, DTNB reduction, TNB absorbance 405 nm; note: % is set by controls: 0 for no effect and ±100 for the full control effect; nearly all actives have a fitted effect of over 60% in size
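TGR 20 nM + NADPH 100 uM (dispensed conc.), cpd preinc 15 min RT; start with NADPH (500 uM addition) then DTNB (15 mM addition). Kinetic TNB absorbance, 405 nm filter. Four-parameter Hill fit across titration.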
SARS PLpro yeast = inhibitors of SARS-CoV papain-like protease in yeast; S. cerevisiae expressing SARS-CoV PLpro, growth rescue; Potency, µM (doses to about 32.9 µM), inactives show top-dose activity, positive = growth rescue, hits mostly activators; actives 0.19% (n = 330,000); AID 485353; calls by dose curve; note: 0% is about no effect; nearly all actives have a fitted effect of over 55% in size
Numbers without * were called inactive; ? = inconclusive; . = no result shown; [ ] = another dose, or the depositor's remark. Shown are actives, neighbours in structure and some others; about 12% of the full set was active somewhere. Unless noted, calls come from the whole dose curve; as a rule, active = well fitted curve in the direction sought with a large enough effect; inconclusive = small, poorly fitted or top-dose-only effect, or another doubt; inactive = no such curve, though single readings can be large; an effect the other way counts as inactive or inconclusive. Potency is the fitted concentration of half-maximal effect.

SMILES | AmpC no deterg | Pf growth 96h | Pf growth 48h | AmpC detergent | Sm TGR block | SARS PLpro yeast
O=C(Nc1ccc(F)cc1F)NC1CC(=O)N(Cc2ccccc2)C1 (configuration not stated) | -8% | 11% | ? | -9% | -17% | -8%
CCC(C)Sc1nc2c(c(=O)[nH]c(=O)n2C)n1Cc1ccccc1Cl (configuration not stated) | -11% | ? | 12µM* | -7% | -2% | -4%
COC(=O)c1ccc(Nc2nnc(-c3ccc(C)c(S(=O)(=O)NCC4CCCO4)c3)c3ccccc23)cc1 (configuration not stated) | 50% | ? | 7.4µM* | 5% | 0% | 22%
CC(C)c1ccc(C(C(=O)NC2CCCCC2)N(C(=O)c2csnn2)C2CC2)cc1 (configuration not stated) | 0% | 11% | 13µM* | 3% | -8% | 4%
O=C(COc1ccccc1[N+](=O)[O-])N1CCC(c2nc3ccccc3o2)CC1 | . | . | . | 13% | 4% | .
COc1cccc(N2CC(C(=O)Nc3nnc(SCCC4OCCO4)s3)CC2=O)c1 (configuration not stated) | 46% | 9.3µM* | -21% | ? | 14% | 2%
CC(=O)N1c2nc(-c3ccco3)nn2C2(CCCCC2)[C@@H]2CCCC[C@@H]21 | . | . | . | 15% | ? | .
Nc1c(N(Cc2ccco2)C(=O)c2ccc(Cl)cc2)c(=O)[nH]c(=O)n1Cc1ccccc1 | -19% | -24% | ? | -1% | -28% | 1%
COc1ccc(C(=O)N2CC(=O)Nc3ccc(F)cc3C2c2ccc(F)cc2)c(OC)c1 (configuration not stated) | . | . | . | 7% | -1% | .
Cc1ccc(-c2nnc(N3CCOCC3)c3ccccc23)cc1S(=O)(=O)NCC1CCCO1 (configuration not stated) | 98% | -22% | 8.3µM* | -3% | -17% | 2%
CCC(NC(=O)c1[nH]c(C)c(C(C)=O)c1C)c1ccc(Br)cc1 (configuration not stated) | -28% | ? | 9.3µM* | -5% | -11% | -34%
Cc1ccc(OCCCC(=O)Nc2ccc(Cl)c(S(=O)(=O)N3CCOCC3)c2)cc1 | 2% | 10µM* | ? | -3% | -2% | 5%
CC(C)NCC(O)COc1cccc2[nH]ccc12 (configuration not stated) | -23% | 0.85µM* | -3% | -4% | 2% | -1%
Cc1cccc(CN2CCCC(C(=O)Nc3ccc(-c4cscn4)cc3)C2)c1 (configuration not stated) | 47% | 9.3µM* | ? | 5% | 4% | -3%
COc1ccc(CCNC(=O)CCSc2nc(-c3ccco3)cc(C(F)(F)F)n2)cc1OC | 131% | ? | 9.3µM* | -11% | 1% | -2%
FC(F)(F)c1ccc2c(c1)n(Cc1ccccc1)c1[n+]2CCCCC1 | -53% | ? | 6.6µM* | 7% | ? | 0%
CN(CCc1ccccc1)C1CCCN(S(=O)(=O)CC(F)(F)F)C1 (configuration not stated) | -2% | 10µM* | -8% | -7% | ? | 5%
CCN1CCN(C(=O)Cc2coc3ccc4ccccc4c23)CC1 | 4% | . | -6% | 1% | -13% | 4%
Cc1ccc(Cl)cc1N1CCN(C(=O)CCS(=O)(=O)c2ccc3c(c2)oc(=O)n3C)CC1 | . | . | . | -5% | ? | .
O=C(Nc1ccc(N2CCOCC2)c2nonc12)C1CCCC1 | -7% | . | -3% | 2% | -6% | 1%
COCCn1c(C)cc(O)c(C(c2cccc(F)c2)N2CCN(c3ccccc3)CC2)c1=O (configuration not stated) | . | . | . | 0% | 7.9µM* | .
CN(C)S(=O)(=O)c1ccc(Nc2ccc(-c3ccc4c(c3)OCCO4)nn2)cc1 | -21% | 5.9µM* | ? | 1% | 14% | -4%
Cc1cccc(NC(=O)C2CCCN(S(=O)(=O)c3c(C)nn(C)c3C)C2)n1 (configuration not stated) | -11% | 12µM* | -11% | ? | -5% | 1%
CCOc1ccc(N2C(=O)CC(NCc3ccc(S(N)(=O)=O)cc3)C2=O)cc1 (configuration not stated) | -5% | 16% | -3% | 1% | 4% | -4%
CCOc1ccc(NC(=O)C2C3C=CC4(O3)C2C(=O)N(Cc2cccnc2)C4C(=O)NC2CCCCC2)cc1 (configuration not stated) | -4% | ? | -27% | 2% | 0% | 13%
SMILES | AmpC no deterg | Pf growth 96h | Pf growth 48h | AmpC detergent | Sm TGR block | SARS PLpro yeast
CC(=O)Nc1sc(-c2ccc(Cl)cc2)nc1-c1ccccc1 | -8% | -1% | 12% | 5% | -9% | 1%
O=C(CCCN1CCOCC1)c1ccc2c(c1)OCCO2 | -6% | 69% | 114% | 2% | -22% | -3%
NNC(=O)c1nn(-c2ccc(Cl)cc2)cc1O | -44% | ? | 9.3µM* | 2% | 12% | 4%
CCc1c(C)sc(NC(=O)c2cc3nc(-c4ccc(OC)cc4)cc(C(F)(F)F)n3n2)c1C(=O)OC | . | . | . | 9% | -5% | .
O=C(/C=C/c1ccco1)NCC(=O)N/N=C/c1ccc([N+](=O)[O-])cc1 | -30% | -18% | -24% | 3% | 8.9µM* | -2%
COc1ccccc1N1CCN(/N=C/c2ccc(Cl)c([N+](=O)[O-])c2)CC1 | -21% | 336% | 64% | 3% | -6% | -8%
N#Cc1ccc(CSc2ccc(S(=O)(=O)N3CCCC3)cn2)cc1 | -10% | -29% | -22% | 1% | 1% | -4%
Cc1cccc(NC(=O)N2CCCC2C(=O)NCc2ccccc2)c1 (configuration not stated) | -17% | 9.3µM* | -9% | -11% | 3% | 5%
Cc1cc(C)cc(N(CC(=O)NCc2ccc(F)cc2)C(=O)CCC(=O)Nc2ccccn2)c1 | -1% | -3% | 13µM* | -1% | 8% | 8%
Cc1nn(-c2ccccc2)c2c1N(CCCC(=O)NC(C)c1ccccc1)C(=O)CS2 (configuration not stated) | . | . | . | 16% | -5% | .
COc1ccccc1NC(=O)COc1coc(CN2CCN(c3ccccc3)CC2)cc1=O | 88% | ? | 13µM* | 0% | -13% | -1%
C=CCn1c(C2CC2)n[nH]c1=S | -17% | 16% | -3% | 3% | 0% | 8%
COc1ccc(NC(=O)CC2C(=O)N(c3ccccc3)C(=O)N2CCc2sccc2C)cc1 (configuration not stated) | . | . | . | 2% | 8% | .
Cc1cccc(C(=O)Nc2cccc(C(=O)OCc3cc(=O)n4ccsc4n3)c2)c1 | . | . | . | 3% | 2% | .

Screens from PubChem BioAssay.
